Only some compounds are listed: those with a hit (about 19% of all), similar ones and a draw of the others.
TDP1 cell CPT: DT40-hTDP1 cell growth loss with CPT. chicken DT40 Tdp1-/-;hTDP1 cells + 20 nM CPT, ATP luminescence, 48 h. Potency, µM (top dose mostly 46.2 µM), inactives show at the highest dose activity change, negative = growth inhibition, most hits filed as inhibitors. 12% of 420,000 active; note: potency is the fitted concentration of half-maximal effect; % is set by controls: 0 for no effect and ±100 for the full control effect; nearly all actives have a fitted effect of over 55% in size
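Chicken DT40 Tdp1-/- cells stably complemented with human TDP1 were seeded at 400 cells/well in medium containing 20 nM camptothecin, exposed to pin-transferred compounds, and grown at 37 °C for at least 48 hr. Viability was read as ATP luminescence.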
MCF10A rerep: induces DNA re-replication in MCF 10a normal breast cells | 2.9% of 350,000 active | AID 624296 | MCF 10A DNA re-replication, Hoechst nuclear intensity, 48 h | Potency, µM (doses to about 46.1 µM), inactives show top-dose activity, positive = re-replication, usual class: activators; note: potency is the fitted concentration of half-maximal effect; % of control where 0% means no effect; nearly all actives have a fitted effect of over 50% in size
SW480 rerep: inducers of DNA re-replication in SW480 colon cancer cells; SW480 DNA re-replication, Hoechst DNA content imaging, 48 h; Potency, µM (highest dose often 46.1 µM), for the others: top-dose re-replication activation, actives largely listed as activators; 1.8% of 340,000 active; AID 624297; note: potency is the fitted concentration of half-maximal effect; % of control where 0% means no effect; nearly all actives have a fitted effect of over 55% in size
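Per well, 250 cells were exposed to pinned compound for 48 hr. Nuclear DNA was visualised with Hoechst (40 min, 37 C) and total object intensity recorded by fluorescence scanning.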
Chronic BCR inh: inhibitors of chronic active B-cell receptor signaling. 0.05% of 340,000 active. Potency, µM (highest dose often 46.1 µM), for the others: top-dose activity change, negative = inhibition, most hits filed as inhibitors. ABC-DLBCL IkBa-CBG/CBR reporter, luminescence ratio, 4 h. AID 493014; active = well fitted inhibition curve with a large enough effect in the signal ratio, with a control signal flat, not every such curve was filed as active; inconclusive = small, poorly fitted or top-dose-only effect, or effect the other way, or a change in a side signal; the % refers to the signal ratio;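 note: potency is the fitted concentration of half-maximal effect; plate controls were basal doxycycline-induced cells for no effect and cells given 10 µM MG132 for full effect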
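Cell line TMD8 (human ABC DLBCL), stably expressing tet-inducible CBG68-IkBa fusion and CBR; IMDM/0.5% FBS; cpd up to 46 uM; dox induction, 4 h, 37C/5% CO2; dual luminescence; green/red ratio; MG132 control.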
IL-1B inflam inh: inhibitors of inflammasome signaling (IL-1 beta secretion) | 4.7% of 360,000 active | activity change, % at 57.5 µM | THP-1 LPS/ATP IL-1B secretion, AlphaLISA, 16 h; stronger effect = lower value; in the data active = activity change below about -50%; inconclusive = mostly about -30% to -49%; note: % is set by controls: 0 for no effect and ±100 for the full control effect
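THP-1 cells pretreated 1 hr with compounds (up to 57.5 uM final), then stimulated with LPS (250 ng/mL final) plus ATP (1.25 mM final); secreted IL-1B measured by AlphaLISA after 16 hr, decreased signal indicating inhibition.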
TDP1 cell noCPT: qHTS for Inhibitors of human tyrosyl-DNA phosphodiesterase 1 (TDP1): qHTS in cells in absence of CPT; Potency, µM (doses to about 46.2 µM), inactives show at the top dose activity change, negative = growth inhibition, hits mostly inhibitors; AID 686978, 2013; DT40 Tdp1-/- hTDP1 cells, no CPT, ATP luminescence, 48 h; 15% of 420,000 active; note: potency is the fitted concentration of half-maximal effect; % is set by controls: 0 for no effect and ±100 for the full control effect; nearly all actives have a fitted effect of over 55% in size
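Readout: luminescence from CellTiter-Glo after 30 min in the dark at RT. Cells: DT40 Tdp1-/- with stable hTDP1, 400/well. Exposure: compounds alone, ≥48 hr, 37 °C.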
Numbers without * were called inactive; ? = inconclusive; nt = not tested or not shown; [ ] = remark or other dose. Unless noted, calls come from the whole dose curve; as a rule, active = well fitted curve in the direction sought with a large enough effect; inconclusive = small, poorly fitted or top-dose-only effect, or another doubt; inactive = no such curve, though single readings can be large; an effect the other way counts as inactive or inconclusive.

SMILES	TDP1 cell CPT	MCF10A rerep	SW480 rerep	Chronic BCR inh	IL-1B inflam inh	TDP1 cell noCPT
Cc1ccc(NC(=O)CCc2c(C)nc3c(-c4ccc(F)cc4)c(C)nn3c2C)cc1F	-20%	nt	nt	nt	nt	?
COc1cc(OC)cc(C(=O)N[C@H](C(=O)OCC(=O)N2CCN(S(=O)(=O)c3ccc(C)cc3)CC2)C(C)C)c1	-2%	1%	-15%	nt	0	-4%
CCCSC1=NC2(CCN(C(=O)NC3CCCCC3)CC2)N=C1c1ccc(OC)cc1	23µM*	nt	nt	nt	nt	23µM*
CCOc1ccc(CCN2C(=S)N([C@@H](Cc3ccc(O)cc3)CN3CCCC3CN3C(=S)NC[C@@H]3Cc3ccc(O)cc3)C[C@@H]2CC(C)C)cc1 (stereo partly drawn)	?	?	-2%	nt	-69*	?
CCCCC(=O)OCC(=O)[C@]1(O)Cc2c(O)c3c(c(O)c2[C@H](OC2CC(NC(=O)C(F)(F)F)C(O)C(C)O2)C1)C(=O)c1c(OC)cccc1C3=O (stereo partly drawn)	nt	-5%	-15%	nt	nt	nt
Cc1ccc(C)c(Cn2c3ccccc3c3cnn(CC(=O)NC(C)CCc4ccccc4)c(=O)c32)c1 (stereo not drawn)	3.3µM*	nt	nt	nt	nt	3.3µM*
O=C(NCC1CCCO1)C(c1ccncc1)N(Cc1ccc(F)cc1)C(=O)CN1C(=O)c2ccccc2S1(=O)=O (stereo not drawn)	3%	-8%	3%	4%	11	?
Cc1c(C(=O)NC(=S)N(Cc2ccccc2)c2ccccn2)cccc1[N+](=O)[O-]	?	12%	-12%	2%	0	-29%
CCC(CO)Nc1ccn2nc(-c3ccccc3)cc2n1 (stereo not drawn)	-13%	nt	nt	nt	24	?
O=C(CSc1ncn[nH]1)Nc1ccc(Cl)c(Cl)c1	1%	-2%	-12%	0%	-52*	?
COc1cccc(OC)c1C(=O)N1CCN(Cc2c[nH]c3ccccc23)CC1	-28%	nt	nt	nt	0	-28%
Cc1ccc(NC(=O)CN2C=NS(=O)(=O)c3ccccc32)c(C)c1	-14%	nt	nt	-7%	nt	-16%
CCC1CCCCN1CCN1C(=O)C2C(C(=O)Nc3ccc(OC)cc3)C3C=CC2(O3)C1C(=O)NC1CCCCC1 (stereo not drawn)	?	9.2µM*	17%	0%	?	-21%
COc1ccc(-c2csc3ncnc(N4CCN(c5cccc(OC)c5)CC4)c23)cc1	16µM*	3%	-1%	-4%	-6	18µM*
Cc1c(C(=O)NCC2(c3ccccc3)CCOCC2)cnn1-c1nccc(-c2ccco2)n1	?	nt	nt	nt	nt	-23%
O=C1c2cccc3c([N+](=O)[O-])ccc(c23)C(=O)N1CCc1ccccn1	13µM*	5%	?	-2%	-21	5.2µM*
O=C(Nc1cnns1)Oc1ccccc1	-17%	nt	nt	nt	5	-13%
Cc1c(C(=O)NCC2(N3CCOCC3)CCCCC2)cnn1-c1nccc(-c2ccccc2F)n1	-8%[9.04 µM]	nt	nt	nt	nt	?
CC1(C(=O)NS(=O)(=O)c2ccc(Cl)cc2)CCN1C(=O)c1ccco1 (stereo not drawn)	-22%	nt	nt	nt	19	-7%
NC(=O)C(=O)N/N=C/c1c2ccccc2cc2ccccc12	-8%	23µM*	?	?	108	14%
C[C@H](CO)N1C[C@H](C)[C@H](CN(C)C(=O)OCc2ccccc2)OCc2cnnn2CCCC1=O	5%	nt	nt	nt	38	13%
CC(NC(=O)CN(Cc1ccccc1)S(=O)(=O)c1ccccc1)c1cccnc1 (stereo not drawn)	-11%	-3%	0%	-1%	0	-41%
COc1ccc(-c2nc(NC(=O)C3CCN(c4nc5ccccc5o4)CC3)sc2C)cc1	16µM*	20%	?	?	-27	?
COc1cccc(NC(=O)C2CC(=O)N(Cc3ccco3)C2)c1 (stereo not drawn)	3%	-2%	?	-5%	56	21%
O=C(NCc1cccnc1)c1cc(C2CCCCN2C(=O)c2ccc(Cl)cc2)on1 (stereo not drawn)	-19%	nt	nt	nt	3	-28%
SMILES	TDP1 cell CPT	MCF10A rerep	SW480 rerep	Chronic BCR inh	IL-1B inflam inh	TDP1 cell noCPT
Cc1ccc(C(c2nnnn2CCc2ccccc2)N2CCC(C)CC2)cc1 (stereo not drawn)	?	?	28%	17%	-64*	16µM*
COc1ccc(C(=O)COc2ccccc2C(=O)Nc2ccccc2)cc1	12µM*	36%	?	7%	84	18µM*
CCn1c2ccc(C)cc2c2nnc(NN)nc21	18µM*	?	?	5%	-9	9.2µM*
Cc1ccc(C(=O)N2CCC(C(=O)c3ccc(Cl)cc3)CC2)cc1	?	-2%	-7%	-1%	-11	12µM*
CC(=O)c1ccc(C(=O)N(CCCN(C)C)c2nc3c(C)c(C)ccc3s2)cc1	18µM*	nt	nt	nt	nt	23µM*
CC1=[N+](C)c2c(ccc3cccnc23)C1(C)C	0.33µM*	?	?	?	-112*	1.8µM*
COc1ccc(OC)c(N(CC(=O)NCc2ccccc2)S(=O)(=O)c2ccccc2)c1	12µM*	nt	nt	nt	nt	?
CC(=O)c1ccccc1S(=O)(=O)N1CCN(c2nc(-c3cccs3)nc3ccccc23)CC1	8.9µM*	nt	nt	nt	nt	7.1µM*
CC(=O)c1ccc(NC(=O)C(C)n2nc(-c3ccccc3)ccc2=O)cc1 (stereo not drawn)	-1%	nt	nt	nt	nt	-6%
CCCCn1c(=O)[nH]c(=O)c2c1nc(Cn1ncc(Cl)c(Cl)c1=O)n2CCC	4.6µM*	?	?	?	-104*	2.6µM*
COc1cc(C=O)ccc1OCCOCCOc1ccc(Cl)cc1Cl	?	1%	0%	nt	?	15µM*
COc1ccc(C(=O)NC2CCCc3c2cnn3-c2ccccc2F)cc1OC (stereo not drawn)	5.2µM*	11%	?	11%	0	1.6µM*
CN1CCN(C(=O)c2cc3nc(-c4ccco4)cc(C(F)(F)F)n3n2)CC1	9%	-5%	12%	-8%	0	-26%
CSc1ncnc2c1ncn2CCCN1CCN(C(=O)C2CC2)CC1	6%	nt	nt	nt	12	?
COc1ccc(CCn2c(C)cc(C(=O)CSc3nc(N)cc(=O)[nH]3)c2C)cc1	12µM*	?	11%	-3%	-17	12µM*
N#Cc1ccc(Oc2c(Cl)cncc2Cl)cc1	?	3%	-3%	0%	-17	-12%

High-throughput results from PubChem.
